Compound activity from PubChem.
Pf growth 96h = Primary qHTS for delayed death inhibitors of the malarial parasite plastid, 96 hour incubation. P. falciparum luciferase reporter growth, 96 h. Potency, µM (titrated, usually from 28.7 µM), actives largely listed as inhibitors. actives 6.9% (n = 320,000)
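Cell-based qHTS: luciferase-tagged P. falciparum in erythrocytes (2% hematocrit, 0.05% parasitemia final) incubated with compounds for 96 hours, 37 C, 5% CO2; luciferase detection reagent then added and luminescence measured.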
LmPK inh = qHTS Assay for Inhibitors of Leishmania Mexicana Pyruvate Kinase (LmPK); actives 0.37% (n = 290,000); Potency, µM (titrated, usually from 57.5 µM), usual class: inhibitors; purified LmPK, Kinase-Glo ATP luminescence, 1 h; Q27686
Target sequence (Q27686 whole entry, looked up): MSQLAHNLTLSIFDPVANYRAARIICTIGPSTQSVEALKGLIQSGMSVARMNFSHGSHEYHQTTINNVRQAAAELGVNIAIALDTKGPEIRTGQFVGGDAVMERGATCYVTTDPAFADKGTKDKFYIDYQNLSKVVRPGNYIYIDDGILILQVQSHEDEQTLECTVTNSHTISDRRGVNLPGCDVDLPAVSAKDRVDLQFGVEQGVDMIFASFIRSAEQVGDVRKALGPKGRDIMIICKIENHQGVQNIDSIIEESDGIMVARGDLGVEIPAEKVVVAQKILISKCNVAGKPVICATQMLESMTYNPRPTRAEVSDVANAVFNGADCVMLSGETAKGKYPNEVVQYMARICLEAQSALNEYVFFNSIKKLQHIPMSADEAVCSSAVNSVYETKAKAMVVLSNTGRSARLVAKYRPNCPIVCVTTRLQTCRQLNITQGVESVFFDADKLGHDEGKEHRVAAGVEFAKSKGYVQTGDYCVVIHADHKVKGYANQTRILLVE
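Purified LmPK (0.1 nM) with 0.5 mM PEP and 0.1 mM ADP in imidazole buffer pH 7.2 with MgCl2/KCl, 1 h at room temperature. ATP formed was read by luciferase luminescence and normalized to no-enzyme and uninhibited controls.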
Shiga toxin inh = A qHTS for Small Molecule Inhibitors of Shiga Toxin; Vero cells, Shiga toxin protein synthesis inhibition reporter; inhibition, % at 38.7 µM; actives 9.2% (n = 290,000); AID 2315, 2010; in the data active means inhibition mostly above about 28%, no sharp cut-off; inactive means mostly below about 43%
Pf growth 48h = Primary qHTS for delayed death inhibitors of the malarial parasite plastid, 48 hour incubation | P. falciparum luciferase growth in erythrocytes, 48 h | Potency, µM (highest dose often 28.7 µM), hits mostly inhibitors | actives 5.9% (n = 310,000) | AID 504832, 2011
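Cell-based growth assay: transgenic P. falciparum expressing firefly luciferase, cultured in red cells within RPMI 1640 containing 0.5% w/v Albumax, 24 mM bicarbonate and gentamycin. A drop in luciferase activity indicates inhibition.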
Cycloheximide cs = Cycloheximide Counterscreen for Small Molecule Inhibitors of Shiga Toxin; max response, %; cell reporter, cycloheximide protein synthesis inhibition counterscreen; actives 12% (n = 300,000); in the data active means max response mostly above about 13%, no sharp cut-off; inactive means mostly below about 14%; further: read at 38.3 µM for the half of the compounds with a filed dose
A number is an active result; i = inactive; ? = inconclusive; nt = not tested or not shown; [ ] = dose if it differs, or a comment. In the library only some 22% were active in any assay of this set; here they are far more common. Unless noted, the call rests on the fitted dose curve; in most records, active means well fitted inhibition curve with a large enough effect; inconclusive means small, poorly fitted or top-dose-only effect, or another doubt; inactive means no such curve, though single readings can be large or run the other way.

SMILES	Pf growth 96h	LmPK inh	Shiga toxin inh	Pf growth 48h	Cycloheximide cs
COc1cccc(-c2nn(Cc3ccccc3)cc2C(=O)O)c1	i	i	i	i	i
O=C1/C(=C/c2cccs2)COc2ccccc21	i	14µM	93	i	34
c1ccc2nc3c(nc2c1)OCC1CCCCN31 (configuration not stated)	i	i	108	i[0.00184 µM]	54
CCCc1cc(C(=O)N2CCCC(Cc3cccc(Cl)c3)(C(=O)OCC)C2)n(C)n1 (configuration not stated)	?	i	65.0	?	i
CCn1c(O)c(N=NC(=O)Cn2ccc(C(F)(F)F)n2)c2ccccc21	i	i	i	i	i
Cc1ccc(C2=NN(S(C)(=O)=O)C(c3cccs3)C2)cc1 (configuration not stated)	i	i	178.1	i	35.4
O=C(c1ccccc1)c1ccc(-n2ccnc2)c([N+](=O)[O-])c1	i	i	i	i	i
COc1ccc(Cc2nc(-c3ccc(Br)cc3)no2)cc1	i	i	30.5	i	28.6
CCOc1ccc(CCNC(=O)COC(=O)c2sccc2C)cc1OCC	?	nt	nt	i	nt
O=C(COc1ncnc2c(Cl)cc(Cl)cc12)NCCC1=CCCCC1	i	i	i	nt	i
CC(=O)c1cccc(NC(=O)CSCc2ccccc2)c1	i	i	71	i	39
COc1ccc(CCN(C)C(=O)Cn2c(=O)oc3ccccc32)cc1OC	i	i	i	i	i
COc1ccccc1-n1c(C)cc(C=O)c1C	?	i	i	nt	i
O=C(OCC(=O)N1CCc2ccccc21)[C@@H]1CCCN1S(=O)(=O)c1ccccc1F	i	nt	nt	i	nt
Cc1ccc(CNC(=O)C2CCC(=O)N(Cc3ccccc3F)C2)s1 (configuration not stated)	i	i	i	i	31
COc1cccc(C(=O)NC(=S)Nc2ccc3oc(=O)ccc3c2)c1	i	i	i	i	i
CC1(C)Cc2nc3sc4c(=O)n(CC(=O)NCc5ccccc5)cnc4c3cc2CO1	i	i	i	i	i
O=C(c1ccc2c(c1)OCCO2)C1CCN(C(=O)Nc2ccccc2F)CC1	i	i	i	i	i
Cc1c(O)cccc1C(=O)N[C@@H](CSc1ccccc1)[C@H](O)CN1C[C@H]2CCCC[C@H]2C[C@H]1C(=O)NC(C)(C)C	?	i	i	6.6µM	i
O=S(=O)(Nc1ccccn1)c1ccc(C2CCCCC2)cc1	9.3µM	i	i	i	i
CN(C(=O)COC(=O)/C=C/c1ccc(F)cc1)c1c(N)n(Cc2ccccc2)c(=O)[nH]c1=O	i	nt	nt	i	nt
Cc1cccc(NC(=O)CCNC(=O)c2ccco2)c1C	i	i	i	?	i
CCOC(=O)C(Cc1ccc(Cl)cc1Cl)c1ccno1 (configuration not stated)	i	i	i	i	i
CC(NC(=O)c1ccc(OC2CCN(S(=O)(=O)N(C)C)CC2)cc1)C1CC1 (configuration not stated)	i	i	i	i	20
Cc1ccc(C(=O)/C=C/Nc2ccccc2C(N)=O)cc1	i	?	i	i	19
SMILES	Pf growth 96h	LmPK inh	Shiga toxin inh	Pf growth 48h	Cycloheximide cs
Cc1cc(OCC(=O)c2ccc(F)cc2)ccc1N1C(=O)CCC1=O	9.28µM	i	i	i	i
COC(=O)c1ccc(CSc2nc3ccc(C)cc3[nH]2)o1	i	i	37	nt	27
O=C(CCCc1ccccc1)N=C1SC2CS(=O)(=O)CC2N1c1ccccc1F (configuration not stated)	i	i	i	i	i
Clc1cccc(OCCN2CCCC2)c1	i	i	i	i	i
O=C(N/N=C/c1ccccn1)c1c[nH]c2ccccc12	?	i	65	i	49
COCCCN(C(=O)c1ccco1)c1nc(-c2ccc(OC)cc2)cs1	?	i	i	i	13.4
CN1CCN(CCCNCc2cn(CCC#N)c3ccccc23)CC1	i	i	i	nt	i
Fc1ccc(-c2ccnn2-c2ccccc2)cc1	i	i	i	i	i
CCC(C)(C)NC(=O)C(c1cccn1C)N(C(=O)Cn1nnc2ccccc21)c1ccc(OC)cc1 (configuration not stated)	i	i	i	12µM	i
CSCC[C@H](NC(=O)Nc1ccc(S(N)(=O)=O)cc1)C(=O)O	i	i	i	i	i
O=C(Nc1ncn[nH]1)c1cccc(S(=O)(=O)N2CCOCC2)c1	i	i	i	i	i
CN1/C(=C\C(=O)C[n+]2ccc3ccccc3c2)C(C)(C)c2ccccc21	1µM	i	i	?	i
N#Cc1ccc(-c2csc(N3CCC(C(N)=O)CC3)n2)cc1	i	nt	nt	i	nt
O=C(Nc1cccnc1Cl)c1cc2ccccc2o1	i	i	66	nt	38
Cc1ccc(CNCc2cc3c(C(C)(C)C)nn(-c4ccccc4)c3[nH]c2=O)cc1	nt	i	i	0.37µM	i
Cc1ccc(-c2cc(C(=O)NC3=NCCS3)c3cc(Br)ccc3n2)o1	i	?	i	9.28µM	i
CC1CCN(C2=C(NS(=O)(=O)c3ccccc3)C(=O)c3ccccc3C2=O)CC1	?	i	i	?	20
Cc1[nH]c2ccccc2c(=O)c1CN(C)Cc1ccccc1	?	i	i	i	27
CC(NC(=O)/C(=C/c1ccc2c(c1)OCO2)NC(=O)c1cccc([N+](=O)[O-])c1)C(=O)O (configuration not stated)	?	i	i	i	i
CCc1cc2c(=O)oc(-c3ccc(Br)cc3)nc2s1	?	i	i	i	i
Cc1ccccc1Oc1cc(NC(=O)Cn2cnc([N+](=O)[O-])c2)cc([N+](=O)[O-])c1	?	i	i	10.4µM	i
CC(C)N1C(=O)c2ccccc2C1C(=O)NCCc1ccccc1 (configuration not stated)	8.3µM	i	i	i	i
Cc1ccc(S(=O)(=O)N(C)Cc2ccc(-c3nnco3)cc2)cc1	i	i	i	i	i
CC(C)c1ccc(C(O)P(=O)(OC2CCCCC2)OC2CCCCC2)cc1 (configuration not stated)	?	i	i	i	i
O=C(N/N=C/c1sc2ccccc2c1O)c1ccccc1	?	i	61	4.7µM	50
SMILES	Pf growth 96h	LmPK inh	Shiga toxin inh	Pf growth 48h	Cycloheximide cs
CC(Oc1ccc(-c2ccccc2)cc1)C(=O)N/N=C/c1cccnc1 (configuration not stated)	i	i	i	?	i
Cn1cc(Br)c(C(=O)Nc2nccs2)n1	i	i	42.9	i	26.8
Cc1ccccc1CC(=O)NC1CCN(Cc2ccccc2)CC1	i	i	i	i	i
Cc1cc(Cl)nc(SCC(=O)c2ccccc2)n1	i	i	80.7	i	44.5
Cc1cc(C)c2sc(NC(=O)C3CC3)nc2c1	i	i	42	i	27
Cc1cc(=O)oc2c(C(=O)/C=C/c3ccccc3)c(O)ccc12	nt	i	i	5.86µM	i
COC(=O)N/N=C/c1ccc(Oc2ccccc2)cc1	i	i	91.9	i	46.4
O/N=C1\CC/C(=N\O)c2nn(-c3ccccc3Cl)nc21	?	i	i	i	i
CC1=NN(C(=S)Nc2ccccc2)C(c2ccccc2)C1 (configuration not stated)	2.6µM	i	i	9.3µM	i
CCCCCCCCCCCCCCCCCCCCCCCCCCCCCC	nt	nt	i	nt	i
